Test [1] can be described thus: rapamycin-like changes in RPL19A-GFP expression – cell-based, S. cerevisiae, multiplex flow cytometry, primary screen (AID 1862; in the data active = percent of DMSO control GFP below about 86%;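 note: lower values mimic rapamycin by blocking the RPL19A rise seen in DMSO cells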). The following applies: S. cerevisiae RPL19A-GFP strain, flow cytometry fluorescence, 3 h; at 10 µM; stronger effect = lower value.
Test [2] is described as follows: TOR pathway GLN3 branch reporter MEP2-GFP changes – S. cerevisiae, multiplex flow cytometry, primary screen (AID 1867;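 active = GFP response, as percent of the DMSO control, above the screen-wide mean plus 3 SD, about 139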;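 note: median GFP channel fluorescence of barcode-gated MEP2-GFP cells measured by flow cytometry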). The following applies: S. cerevisiae MEP2-GFP strain, 3 h, at 10 µM, stronger effect = higher value, 100% means same as DMSO wells. (In general: In flow cytometry, cells or beads pass a laser one at a time.)
Test [3] can be described thus: TOR pathway RTG branch CIT2 reporter changes – S. cerevisiae, GFP fusion, multiplex flow cytometry, primary screen (AID 1870;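 active = percent response above a set limit, the screen-wide mean plus 3 SD, cut at about 130% in these data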;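 note: barcoded CIT2-GFP strain pooled with four other GFP strains with rapamycin as positive control; median GFP fluorescence per well over plate mean of DMSO wells so 100% = DMSO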). The conditions noted are these: S. cerevisiae CIT2-GFP expression, 3 h, at 10 µM, stronger effect = higher value.
Test [4] in a line: TOR pathway LAP4-GFP level changes – S. cerevisiae, multiplex flow cytometry, primary screen (AID 1873;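 active = GFP signal, as percent of the solvent control, above the screen mean plus 3 SD, about 149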). The conditions noted are these: S. cerevisiae LAP4-GFP expression, 3 h, at 10 µM, stronger effect = higher value.
Test [5] is described as follows: yeast AGP1-GFP level changes, GLN3 branch – cell-based, multiplex flow cytometry, S. cerevisiae, primary screen (AID 1887;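 active = GFP signal above the screen-wide mean plus 3 SD, that is over about 124.5% of the solvent control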;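 note: AGP1-GFP fusion strain of S. cerevisiae within a five-strain barcoded multiplex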). The conditions noted are these: 3 h, at 10 µM, stronger effect = higher value.
A short description of test [6]: reduced mouse 2C T cell binding to pMHC/ICAM-1 vesicles – MLPCN validation set, flow cytometry, LFA-1/ICAM-1 modulator project, pilot screen (AID 2523;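 active = response below a set limit, under 55% cells CD8-positive and vesicle-bound, and CD8 cells' 90th-percentile brightness under 279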;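 for vesicle binding response: mean PE anti-B7-1 fluorescence of CD8+ cells relative to row control; 100% = QL9-loaded vesicles with DMSO vehicle in the same plate row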). The conditions noted are these: 2C mouse CD8+ T cells, at 7 µM, stronger effect = lower value; double positive events: measured here: CD8+/vesicle+ event percentage.
In test [7] the target is Integrin beta-1 (Homo sapiens) + Integrin alpha-4 (Homo sapiens) (UniProt P13612+P05556). Kind of test: alpha4beta1 integrin LIBS antibody binding reduction – U937 cells, HUTS-21 mAb, flow cytometry, validation set, VLA-4 allosteric modulator project, pilot screen (AID 2674;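 active = inhibition above 50%, about 3 SD of the validation set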;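 note: antibody binding induced by the VLA-4 ligand LDV present at three times its Kd; 0% = LDV ligand with antibody and no compound and 100% = antibody without LDV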). The following applies: HUTS-21 LIBS mAb binding, at 6.7 µM, stronger effect = higher value, binding induced by LDV ligand.

A short description of test [8]: calorie-restriction mimetic ROS inhibitors, yeast – validation compound set, pilot screen (AID 2706;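 active = superoxide response below 65% of plate, a cut near 3 SD across the whole screen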;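 note: yeast exposed to compound for one week at 30 degrees C before staining; 100% = mean of all compound wells on the same plate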). The following applies: S. cerevisiae aging, superoxide DHE fluorescence; at 10 µM, stronger effect = lower value.
Test [9] deals with Beta-adrenergic receptor kinase 1 (Homo sapiens) (UniProt P25098). Kind of test: GRK2 binders displacing RNA aptamer, biochemical, validation, human GRK2, bead flow cytometry (AID 488806;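 active = aptamer binding inhibition above 30%, about 3 SD of noise from non-fluorescent compounds; inactive = inhibition at or below 30%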). The following applies: bead-bound GRK2, FAM-aptamer displacement, at 10 µM, stronger effect = higher value.
In test [10] the target is Beta-2 adrenergic receptor (Homo sapiens) (UniProt P07550). Kind of test: agonist-induced loss of surface beta2AR – cell-based, FAP fluorogen, flow cytometry, validation set, pilot screen (AID 504459;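 active = percent response above 42, roughly 3 SD of non-fluorescent test compounds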;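 note: agonist-driven loss of surface beta2AR via internalization measured by FAP dye flow cytometry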). The following applies: Am2.2-beta2AR cells, at 10 µM, stronger effect = higher value.
A short description of test [11]: cytosolic pH regulators acting via V-ATPase – S. cerevisiae, pHLuorin, HTS validation (AID 504600; in the data active = response above about 15%;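 note: plate controls were DMSO for no effect and reference compound for full effect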). The following applies: V-ATPase proton transport, at 10 µM, stronger effect = higher value.
The test system of test [12] is anti-desmoglein-3 scFv antibody binding to human DSG3. Kind of test: blockers of pathogenic pemphigus antibody–desmoglein-3 binding – biochemical, validation compound set, bead-based, flow cytometry, pilot screen (AID 588368;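 active = binding below the plate cutoff, the plate median minus 3 SD, with a reading above zero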;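 note: signal is the median channel fluorescence of bead-bound GFP antibody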). The conditions noted are these: Protein G beads, DSG3-Fc, scFv-GFP binding, at 10 µM, stronger effect = lower value.
Test [13] can be described thus: Nile Red efflux blockade in pump-expressing yeast – validation compound set, multiplex, phenotypic, pilot screen (AID 588506;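 active = efflux inhibition above 0.42, the validation set average plus 4 SD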;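 note: Nile Red retained in cells so higher fluorescence means more efflux inhibition; 0 = negative control wells and 1 = enniatin B 25 µM full block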). The following applies: S. cerevisiae pump-expressing triplex, Nile Red efflux flow cytometry; at 10 µM; stronger effect = higher value; the pumps come from Candida albicans.
Test [14] addresses ATP-binding cassette sub-family B member 6 (Homo sapiens) (UniProt Q9NP58). Kind of test: blockers of ABCB6-driven porphyrin uptake – K562-ABCB6 cells, flow cytometry, validation set, pilot screen (AID 588550;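 active = inhibition above the screen-wide mean plus 3 SD, about 51%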;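 note: 0% = DMSO wells and 100% = benzethonium chloride 70 µM positive control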). The following applies: K562-ABCB6 porphyrin accumulation, 1 h, at 10 µM, stronger effect = higher value.
Test [15] in a line: AML differentiation inducers, ER-HoxA9 marrow cells – cell-based, GFP/MAC1 double positive, flow cytometry, validation set, primary screen (AID 588685).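 Note: compound exposure lasts four days before antibody staining and flow analysis; 0% = DMSO wells and 100% = 5 µM fulvestrant positive control.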 The following applies: stronger effect = higher value, normalized: vehicle 0, fulvestrant 100.
Test [16] has as its target AP-2 complex subunit beta (Homo sapiens) (UniProt P63010). Kind of test: beta-arrestin/AP2 interaction blockers – biochemical, validation set, GST-AP2 beads, flow cytometry, pilot screen (AID 504541;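 active = inhibition above 54%, about 3 SD of non-fluorescent compounds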;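 note: AP2 carries R879A mutation and is captured from E. coli lysate; bead-bound FITC arrestin peptide fluorescence measuring arrestin peptide binding to AP2; 0% = DMSO wells and 100% = excess unlabeled arrestin peptide control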). The conditions noted are these: FITC arrestin peptide, at 10 µM, stronger effect = higher value, AP2 beta2 appendage fragment, R879A mutant.

Inconclusive results are not listed. Active and inactive are the calls of the source.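 Rule for the calls, unless noted: active = differentiation response of at least 50%, scaled between solvent and reference control, from cells with both markers; inactive = the rest.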

Here are results for five compounds from PubChem BioAssay.

A word on the inhibition: it is the drop in the measured response relative to a control, in per cent.

Chain of AP-2 complex subunit beta (Homo sapiens) (P63010 whole entry, looked up, the tested form may be a part, one chain of several): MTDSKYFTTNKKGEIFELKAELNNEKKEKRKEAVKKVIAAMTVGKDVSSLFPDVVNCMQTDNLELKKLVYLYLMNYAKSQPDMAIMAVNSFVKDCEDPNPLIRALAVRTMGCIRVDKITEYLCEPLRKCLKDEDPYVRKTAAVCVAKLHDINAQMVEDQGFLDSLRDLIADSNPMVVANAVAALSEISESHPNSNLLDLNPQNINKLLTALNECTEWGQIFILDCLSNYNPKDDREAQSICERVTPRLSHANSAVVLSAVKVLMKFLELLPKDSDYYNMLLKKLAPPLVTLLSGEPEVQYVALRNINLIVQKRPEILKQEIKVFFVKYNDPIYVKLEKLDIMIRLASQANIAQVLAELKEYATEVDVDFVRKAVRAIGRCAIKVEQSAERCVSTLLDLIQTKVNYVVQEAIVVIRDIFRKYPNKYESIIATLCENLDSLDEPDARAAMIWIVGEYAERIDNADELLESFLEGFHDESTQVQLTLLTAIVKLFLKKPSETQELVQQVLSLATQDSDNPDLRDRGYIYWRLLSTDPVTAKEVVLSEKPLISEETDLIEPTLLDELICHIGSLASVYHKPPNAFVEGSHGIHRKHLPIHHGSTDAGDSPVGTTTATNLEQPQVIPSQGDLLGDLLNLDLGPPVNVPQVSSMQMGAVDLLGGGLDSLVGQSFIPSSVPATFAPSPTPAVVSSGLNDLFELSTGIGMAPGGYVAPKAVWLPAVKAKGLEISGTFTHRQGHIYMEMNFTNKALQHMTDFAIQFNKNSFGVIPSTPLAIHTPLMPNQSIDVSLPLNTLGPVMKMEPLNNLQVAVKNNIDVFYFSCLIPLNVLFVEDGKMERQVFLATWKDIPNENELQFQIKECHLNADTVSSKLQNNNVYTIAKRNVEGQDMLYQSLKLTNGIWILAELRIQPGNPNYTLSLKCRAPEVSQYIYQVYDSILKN
Chain of Beta-adrenergic receptor kinase 1 (Homo sapiens) (P25098 whole entry, looked up): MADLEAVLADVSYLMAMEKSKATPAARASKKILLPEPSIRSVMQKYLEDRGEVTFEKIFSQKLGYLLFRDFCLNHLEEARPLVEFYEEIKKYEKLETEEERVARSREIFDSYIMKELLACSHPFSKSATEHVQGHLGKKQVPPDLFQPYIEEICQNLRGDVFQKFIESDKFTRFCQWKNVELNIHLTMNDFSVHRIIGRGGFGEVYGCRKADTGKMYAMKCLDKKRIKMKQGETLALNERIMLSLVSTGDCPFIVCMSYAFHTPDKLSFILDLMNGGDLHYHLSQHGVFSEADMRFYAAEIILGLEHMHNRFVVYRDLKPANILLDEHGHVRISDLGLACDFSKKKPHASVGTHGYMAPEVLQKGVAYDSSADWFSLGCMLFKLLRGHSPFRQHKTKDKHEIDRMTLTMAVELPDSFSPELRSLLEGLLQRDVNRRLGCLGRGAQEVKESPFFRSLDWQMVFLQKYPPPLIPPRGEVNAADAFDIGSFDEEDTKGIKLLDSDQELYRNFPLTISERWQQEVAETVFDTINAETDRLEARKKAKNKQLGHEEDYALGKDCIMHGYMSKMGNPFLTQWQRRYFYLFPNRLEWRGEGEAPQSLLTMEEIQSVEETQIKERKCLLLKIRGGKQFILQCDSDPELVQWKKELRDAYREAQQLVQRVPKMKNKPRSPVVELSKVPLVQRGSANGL
Chain of ATP-binding cassette sub-family B member 6 (Homo sapiens) (Q9NP58 whole entry, looked up): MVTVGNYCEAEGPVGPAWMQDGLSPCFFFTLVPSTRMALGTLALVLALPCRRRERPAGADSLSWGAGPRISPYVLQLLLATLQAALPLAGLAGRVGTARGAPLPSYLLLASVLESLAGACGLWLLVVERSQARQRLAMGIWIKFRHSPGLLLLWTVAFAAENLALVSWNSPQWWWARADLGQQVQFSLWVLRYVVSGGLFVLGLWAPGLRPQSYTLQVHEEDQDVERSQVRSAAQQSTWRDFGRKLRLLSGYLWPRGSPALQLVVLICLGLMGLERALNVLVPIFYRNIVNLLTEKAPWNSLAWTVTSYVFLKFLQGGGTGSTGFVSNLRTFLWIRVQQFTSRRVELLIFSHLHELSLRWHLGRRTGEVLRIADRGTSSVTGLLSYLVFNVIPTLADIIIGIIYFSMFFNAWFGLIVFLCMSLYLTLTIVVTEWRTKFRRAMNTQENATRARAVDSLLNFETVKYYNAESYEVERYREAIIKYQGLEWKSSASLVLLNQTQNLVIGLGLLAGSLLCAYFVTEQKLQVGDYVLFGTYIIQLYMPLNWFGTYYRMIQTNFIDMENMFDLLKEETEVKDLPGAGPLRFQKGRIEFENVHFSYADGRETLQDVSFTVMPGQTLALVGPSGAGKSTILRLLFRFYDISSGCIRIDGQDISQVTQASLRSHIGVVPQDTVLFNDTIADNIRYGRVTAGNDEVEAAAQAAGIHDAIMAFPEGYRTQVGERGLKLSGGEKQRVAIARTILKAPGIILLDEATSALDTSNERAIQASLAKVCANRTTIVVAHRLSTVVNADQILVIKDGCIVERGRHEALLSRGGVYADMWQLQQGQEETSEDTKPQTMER
Chain of Integrin beta-1 (Homo sapiens) + Integrin alpha-4 (Homo sapiens) (P05556 whole entry, looked up): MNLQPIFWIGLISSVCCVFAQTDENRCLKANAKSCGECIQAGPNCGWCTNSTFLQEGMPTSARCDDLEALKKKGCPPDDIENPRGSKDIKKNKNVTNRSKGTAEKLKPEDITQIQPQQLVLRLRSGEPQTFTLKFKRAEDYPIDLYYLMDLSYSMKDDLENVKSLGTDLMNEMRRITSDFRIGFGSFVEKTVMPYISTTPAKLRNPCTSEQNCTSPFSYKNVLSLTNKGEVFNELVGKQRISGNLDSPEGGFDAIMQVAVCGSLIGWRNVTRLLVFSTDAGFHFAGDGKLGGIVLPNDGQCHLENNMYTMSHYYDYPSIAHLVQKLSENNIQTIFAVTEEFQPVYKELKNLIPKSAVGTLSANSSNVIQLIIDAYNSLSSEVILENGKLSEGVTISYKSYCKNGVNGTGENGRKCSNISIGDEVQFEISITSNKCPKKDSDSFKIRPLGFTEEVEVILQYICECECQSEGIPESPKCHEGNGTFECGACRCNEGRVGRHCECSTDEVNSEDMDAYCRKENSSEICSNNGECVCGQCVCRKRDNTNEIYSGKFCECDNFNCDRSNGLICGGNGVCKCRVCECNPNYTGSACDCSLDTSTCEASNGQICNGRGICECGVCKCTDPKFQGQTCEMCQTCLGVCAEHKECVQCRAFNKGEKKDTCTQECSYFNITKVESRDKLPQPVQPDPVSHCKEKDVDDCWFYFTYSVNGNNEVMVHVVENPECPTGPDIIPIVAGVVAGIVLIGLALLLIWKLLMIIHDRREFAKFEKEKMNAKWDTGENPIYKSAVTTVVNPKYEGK
Chain of Integrin beta-1 (Homo sapiens) + Integrin alpha-4 (Homo sapiens) (P13612 whole entry, looked up): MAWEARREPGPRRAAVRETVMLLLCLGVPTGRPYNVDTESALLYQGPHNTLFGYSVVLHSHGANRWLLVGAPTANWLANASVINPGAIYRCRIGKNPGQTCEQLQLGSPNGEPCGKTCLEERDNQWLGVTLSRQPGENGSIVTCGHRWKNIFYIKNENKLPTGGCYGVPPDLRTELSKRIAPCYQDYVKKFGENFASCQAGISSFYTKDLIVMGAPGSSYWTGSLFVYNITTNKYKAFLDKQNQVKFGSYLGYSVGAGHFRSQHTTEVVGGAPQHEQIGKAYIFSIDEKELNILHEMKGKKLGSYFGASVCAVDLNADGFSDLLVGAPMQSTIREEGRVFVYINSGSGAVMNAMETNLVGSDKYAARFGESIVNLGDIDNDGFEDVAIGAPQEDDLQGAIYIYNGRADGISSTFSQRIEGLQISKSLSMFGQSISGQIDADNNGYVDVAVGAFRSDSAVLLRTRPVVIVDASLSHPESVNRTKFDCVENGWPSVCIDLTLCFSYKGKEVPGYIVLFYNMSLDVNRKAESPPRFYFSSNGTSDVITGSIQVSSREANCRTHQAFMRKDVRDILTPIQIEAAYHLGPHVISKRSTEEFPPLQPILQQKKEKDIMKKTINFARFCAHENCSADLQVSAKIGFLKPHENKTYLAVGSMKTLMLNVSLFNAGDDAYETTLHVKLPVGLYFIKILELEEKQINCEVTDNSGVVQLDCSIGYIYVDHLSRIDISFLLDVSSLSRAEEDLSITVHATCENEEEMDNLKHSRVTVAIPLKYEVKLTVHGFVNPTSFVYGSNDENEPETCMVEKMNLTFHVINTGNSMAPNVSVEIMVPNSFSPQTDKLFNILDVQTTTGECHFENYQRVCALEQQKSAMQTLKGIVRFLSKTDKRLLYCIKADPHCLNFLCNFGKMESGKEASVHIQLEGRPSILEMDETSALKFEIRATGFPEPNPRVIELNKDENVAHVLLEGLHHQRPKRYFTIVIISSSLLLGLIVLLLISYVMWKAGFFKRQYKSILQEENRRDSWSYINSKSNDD
Chain of Beta-2 adrenergic receptor (Homo sapiens) (P07550 whole entry, looked up): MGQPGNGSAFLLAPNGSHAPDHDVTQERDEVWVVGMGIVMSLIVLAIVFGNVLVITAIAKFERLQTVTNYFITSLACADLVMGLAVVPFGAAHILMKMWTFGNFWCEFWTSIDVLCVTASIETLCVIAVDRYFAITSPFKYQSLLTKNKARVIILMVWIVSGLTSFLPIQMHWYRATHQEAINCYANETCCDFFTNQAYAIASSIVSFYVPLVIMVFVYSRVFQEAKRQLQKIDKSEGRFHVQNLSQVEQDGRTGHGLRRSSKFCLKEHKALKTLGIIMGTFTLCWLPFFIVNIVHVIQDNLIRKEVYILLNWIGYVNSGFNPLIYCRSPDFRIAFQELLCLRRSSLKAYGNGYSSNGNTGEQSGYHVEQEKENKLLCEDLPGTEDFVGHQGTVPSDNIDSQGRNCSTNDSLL

As for `CC(C(=O)O)c1ccc(N2Cc3ccccc3C2=O)cc1` (stereo not given), the percent of DMSO control GFP in test [1] was 98.4% (inactive). Further, the GFP response vs DMSO in test [2] was 103% (inactive); in test [4] it was 119% (inactive). In addition, in test [3], the percent response of DMSO control is 93.9% (inactive). The GFP response, % of DMSO in test [5] was 90.4% (inactive). The compound also gave a double positive events in test [6] of 62.1%. For the same compound, the vesicle binding response in test [6] was 2350% (inactive). Further, the inhibition was -7.47% (inactive) in test [7] and 1% (inactive) in test [14]. For the same compound, the superoxide response (% of plate) in [8] is 112% (inactive). In [9], the aptamer binding inhibition is -4% (inactive). Besides, the response in test [10] is 3.47% (inactive); in test [11] it was 0.33% (inactive). Besides, the binding (% of control) in test [12] was 107% (inactive). Moreover, in [13], the efflux inhibition (fraction of control) was -0.41 (inactive). In addition, in [15], the differentiation response is -1.12% (inactive).

Turning to `CC(C)[N+](C)(CCOC(=O)C1c2ccccc2Oc2ccccc21)C(C)C`, the percent of DMSO control GFP in [1] was 99.6% (inactive). Besides, the GFP response vs DMSO in [2] is 101% (inactive); in test [4], 85.3% (inactive). In addition, the percent response of DMSO control in test [3] is 109% (inactive). The GFP response, % of DMSO in test [5] is 101% (inactive). In [6], the double positive events stood at 56%. Besides, the vesicle binding response in test [6] is 192% (inactive). Also, the inhibition is 1.62% (inactive) in test [7], -3.24% (inactive) in test [16] and 7% (inactive) in test [14]. Also, the superoxide response (% of plate) in test [8] is 81.9% (inactive). In addition, in test [9], the aptamer binding inhibition is 0% (inactive). Also, in test [11], the response is 9.45% (inactive). For the same compound, the binding (% of control) in test [12] is 97.3% (inactive). The efflux inhibition (fraction of control) in [13] is -0.09 (inactive). In addition, the differentiation response in test [15] is 1.41% (inactive).

With `O=C1C=CC(=O)C(C2=C3C(=O)N(CCc4ccccc4)CC(=O)N3CCC2)=C1`, in test [1], the percent of DMSO control GFP was 106% (inactive). The figures for the GFP response vs DMSO in test [2] and in test [4] were 103% (inactive) and 94.3% (inactive), respectively. Moreover, the percent response of DMSO control in [3] is 102% (inactive). Besides, the GFP response, % of DMSO in [5] is 104% (inactive). Moreover, the double positive events in [6] was found to be 42.5%. Besides, the vesicle binding response in test [6] was 92.7% (inactive). Moreover, the inhibition in test [7] was -30.1% (inactive); in [16], 12% (inactive); in [14] it was 8% (inactive). In [8], the superoxide response (% of plate) was 115% (inactive). In addition, in test [9], the aptamer binding inhibition is 3% (inactive). Besides, in [11], the response is -0.59% (inactive). Further, the binding (% of control) in test [12] was 101% (inactive). Besides, in test [13], the efflux inhibition (fraction of control) is -0.28 (inactive). The differentiation response in test [15] was -18% (inactive).

For the compound `NCCOc1ccccc1OCCN`, the percent of DMSO control GFP in [1] is 102% (inactive). Moreover, the GFP response vs DMSO is 93.8% (inactive) in test [2] and 90.3% (inactive) in [4]. For the same compound, the percent response of DMSO control in test [3] was 102% (inactive). Moreover, in test [5], the GFP response, % of DMSO was 99.9% (inactive). The same compound yielded a double positive events in test [6] of 59.5%. In addition, the vesicle binding response in test [6] is 208% (inactive). In addition, the inhibition is -6.77% (inactive) in [7], -11.9% (inactive) in test [16] and 11% (inactive) in [14]. Further, in test [8], the superoxide response (% of plate) was 91.8% (inactive). Further, in test [9], the aptamer binding inhibition is -6% (inactive). Further, the response in test [11] is -1.26% (inactive). Further, in test [12], the binding (% of control) is 109% (inactive). Also, the efflux inhibition (fraction of control) in test [13] is -0.2 (inactive). Besides, the differentiation response in test [15] was -26% (inactive).

Turning to `CC(C)NC(=O)c1ccc(C(C)C)cc1`, the percent of DMSO control GFP in test [1] is 98.4% (inactive). For the same compound, the GFP response vs DMSO in [2] is 102% (inactive); in test [4], 118% (inactive). The percent response of DMSO control in [3] is 108% (inactive). In addition, the GFP response, % of DMSO in [5] was 101% (inactive). The double positive events in test [6] stood at 63.6%. Moreover, in [6], the vesicle binding response is 255% (inactive). Further, the inhibition in test [7] is -11.3% (inactive); in [16], -5.8% (inactive); in test [14], 13% (inactive). For the same compound, the superoxide response (% of plate) in test [8] was 109% (inactive). Moreover, the aptamer binding inhibition in test [9] is -2% (inactive). Further, the response in test [10] was 0.9% (inactive); in test [11], -1.44% (inactive). Besides, the binding (% of control) in [12] is 102% (inactive). For the same compound, in test [15], the differentiation response is 2.4% (inactive).
